Data reported in PubChem BioAssay (NCATS).
Records with an inconclusive call do not appear. Calls of active or inactive are those of the source. Unless noted, the call rests on the fitted dose curve; in most records, active means well fitted curve in the direction sought with a large enough effect; inconclusive means small, poorly fitted or top-dose-only effect, or another doubt; inactive means no such curve, though single readings can be large; an effect the other way counts as inactive or inconclusive.

Columns and labels:
[1] = target: Cytochrome P450 2C9 (Homo sapiens) (UniProt P11712); test: qHTS Assay for Inhibitors and Substrates of Cytochrome P450 2C9 (AID 883); conditions: recombinant CYP2C9, luciferin-H luminescence, 60 min; series mostly up to 57.1 µM; further: nearly all actives have a fitted effect of over 60% in size; further: potency means the concentration at half of the fitted maximal effect; on activity change, negative = inhibition: on the % scale 0 is the no-effect control and ±100 the full control effect
Cytochrome P450 2C9 (Homo sapiens), sequence (P11712 whole entry, looked up): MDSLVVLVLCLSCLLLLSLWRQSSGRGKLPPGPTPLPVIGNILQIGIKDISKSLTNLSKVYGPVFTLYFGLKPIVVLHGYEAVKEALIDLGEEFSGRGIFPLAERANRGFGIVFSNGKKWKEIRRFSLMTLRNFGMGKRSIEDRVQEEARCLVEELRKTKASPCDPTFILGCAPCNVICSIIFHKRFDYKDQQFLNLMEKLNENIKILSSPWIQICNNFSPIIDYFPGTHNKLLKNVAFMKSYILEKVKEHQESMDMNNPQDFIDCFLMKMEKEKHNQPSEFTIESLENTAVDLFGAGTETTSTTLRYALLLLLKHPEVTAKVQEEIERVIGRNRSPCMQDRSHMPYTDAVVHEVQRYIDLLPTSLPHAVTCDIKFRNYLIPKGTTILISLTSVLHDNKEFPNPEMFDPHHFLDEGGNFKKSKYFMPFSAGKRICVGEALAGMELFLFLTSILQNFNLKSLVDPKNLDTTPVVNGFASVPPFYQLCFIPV
Summary of the method: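 Inhibition of CYP2C9 is scored as loss of luminescence, with 57uM sulphaphenazole defining 100% inhibition. Substrate Luciferin-H is used at 100uM, equal to its KM; enzyme at 10nM in 25mM KPO4, 60 min at 37C with NADPH regeneration.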

[2] = target: Cytochrome P450 3A4 (Homo sapiens) (UniProt P08684); test: qHTS Assay for Activators of Cytochrome P450 3A4 (AID 885); conditions: recombinant CYP3A4, Luciferin-PPXE luminescence, 60 min; series mostly up to 57.1 µM; further: nearly all actives have a fitted effect of over 65% in size
Cytochrome P450 3A4 (Homo sapiens), sequence (P08684 whole entry, looked up): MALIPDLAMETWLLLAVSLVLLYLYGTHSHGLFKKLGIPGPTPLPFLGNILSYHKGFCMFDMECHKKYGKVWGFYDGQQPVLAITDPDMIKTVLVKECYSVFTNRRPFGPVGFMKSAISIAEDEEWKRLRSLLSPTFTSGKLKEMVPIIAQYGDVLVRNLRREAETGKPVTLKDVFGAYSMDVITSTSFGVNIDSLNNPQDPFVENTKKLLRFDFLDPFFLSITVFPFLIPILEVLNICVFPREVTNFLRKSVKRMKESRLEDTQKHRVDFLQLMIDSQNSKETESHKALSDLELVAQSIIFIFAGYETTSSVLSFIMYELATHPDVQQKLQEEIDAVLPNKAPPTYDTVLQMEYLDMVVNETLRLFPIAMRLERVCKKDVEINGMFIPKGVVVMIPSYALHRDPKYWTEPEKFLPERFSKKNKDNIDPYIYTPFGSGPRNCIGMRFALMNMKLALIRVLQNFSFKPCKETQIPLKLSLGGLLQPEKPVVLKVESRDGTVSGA
Summary of the method: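 Steps: enzyme/substrate mix dispensed; compound added, 10 min RT; NADPH regeneration solution added, 60 min RT; luciferin detection buffer stops reaction; 20 min later luminescence measured.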

[3] = target: Cytochrome P450 2D6 (Homo sapiens) (UniProt P10635); test: qHTS Assay for Inhibitors and Substrates of Cytochrome P450 2D6 (AID 891); conditions: recombinant CYP2D6, luciferin-ME EGE luminescence; series mostly up to 57.1 µM;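 further: luciferin methyl ether substrate demethylated by CYP2D6 with NADPH regeneration; on the % scale 0 is the no-effect control and ±100 the full control effect; nearly all actives have a fitted effect of over 60% in size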
Cytochrome P450 2D6 (Homo sapiens), sequence (P10635 whole entry, looked up): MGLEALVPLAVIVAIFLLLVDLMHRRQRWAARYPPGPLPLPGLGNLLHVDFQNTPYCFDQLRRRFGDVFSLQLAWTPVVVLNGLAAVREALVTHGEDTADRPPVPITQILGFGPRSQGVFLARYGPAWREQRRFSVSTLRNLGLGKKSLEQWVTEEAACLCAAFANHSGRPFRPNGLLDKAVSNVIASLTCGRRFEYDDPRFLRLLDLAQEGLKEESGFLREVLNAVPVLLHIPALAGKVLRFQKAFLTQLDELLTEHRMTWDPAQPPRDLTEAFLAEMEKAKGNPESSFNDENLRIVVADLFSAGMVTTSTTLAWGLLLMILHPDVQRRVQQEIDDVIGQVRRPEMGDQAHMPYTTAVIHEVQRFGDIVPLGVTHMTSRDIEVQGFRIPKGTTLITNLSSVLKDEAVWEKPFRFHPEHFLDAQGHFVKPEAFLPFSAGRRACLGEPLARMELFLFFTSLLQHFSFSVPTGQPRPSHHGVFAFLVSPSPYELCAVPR
Summary of the method: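 Human CYP2D6 (5 nM) with 30 uM Luciferin-ME EGE (at Km) in 100 mM KPO4, compound preincubated 10 min, then NADPH regeneration system for 60 min at room temperature. Luciferin read by luminescence; normalized to 1.43 uM quinidine.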

[4] = target: Guanine nucleotide-binding protein G(i) subunit alpha-1 (Homo sapiens) (UniProt P63096); test: qHTS Assay for Inhibitors of RGS12 GoLoco Motif Activity (Green Fluorophore) (AID 879); conditions: Galphai1/FITC-RGS12 GoLoco peptide, fluorescence polarization; series mostly up to 57.1 µM;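 further: 0% = labeled peptide with Gαi1 and full inhibition = labeled peptide alone without protein; negative values mean loss of peptide binding seen as reduced polarization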
Guanine nucleotide-binding protein G(i) subunit alpha-1 (Homo sapiens), sequence (P63096 whole entry, looked up): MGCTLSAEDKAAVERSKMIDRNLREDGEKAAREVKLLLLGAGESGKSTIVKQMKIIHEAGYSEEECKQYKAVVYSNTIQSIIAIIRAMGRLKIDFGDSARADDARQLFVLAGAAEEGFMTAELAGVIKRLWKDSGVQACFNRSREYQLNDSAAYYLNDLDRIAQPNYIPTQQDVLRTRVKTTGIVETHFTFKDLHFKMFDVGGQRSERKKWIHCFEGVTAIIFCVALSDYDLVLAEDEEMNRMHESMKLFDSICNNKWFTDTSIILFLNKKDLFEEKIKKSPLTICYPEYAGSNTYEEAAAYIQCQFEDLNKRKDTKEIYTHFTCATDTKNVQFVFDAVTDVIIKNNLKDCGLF
Summary of the method: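 Fluorescence polarization assay: 50 nM Gαi1 with 10 nM FITC-labeled RGS12 GoLoco peptide in 10 mM Tris pH 7.5, 150 mM NaCl, 0.1 mM GDP, 0.05% NP40, 10 min at room temperature with compound.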

[5] = target: Cytochrome P450 3A4 (Homo sapiens) (UniProt P08684); test: qHTS Assay for Inhibitors and Substrates of Cytochrome P450 3A4 (AID 884); conditions: recombinant CYP3A4, Luciferin-PPXE luminescence; series mostly up to 57.1 µM; further: on the % scale 0 is the no-effect control and ±100 the full control effect; nearly all actives have a fitted effect of over 50% in size
Summary of the method: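 20 nM human CYP3A4 with 25 uM Luciferin-PPXE (at KM) in 200 mM KPO4, preincubated 10 min with compound; NADPH regeneration started a 60 min RT reaction. Luciferin detected by luminescence, normalized to 57 uM ketoconazole as full inhibition.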

[6] = qHTS Assay for Identification of Small Molecule Antagonists for NFkB Signaling Pathway (AID 895; active means well fitted inhibition curve with a large enough effect in the signal ratio, with a control signal flat, not every such curve was filed as active; the % refers to the signal ratio; further: on the % scale 0 is the no-effect control and ±100 the full control effect); conditions: NFkB beta-lactamase reporter cells, FRET ratio 460/530, stimulated with 10 pM TNF alpha; series mostly up to 38.3 µM
Summary of the method: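 Beta-lactamase reporter read-out (460 and 530 nm emission ratio, 405 nm excitation, 2 hrs substrate loading RT) after 5 hr stimulation with 10 pM TNF alpha in compound-treated NFkB-bla ME-180 cells in low-serum medium.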

[7] = target: Cytochrome P450 2C19 (Homo sapiens) (UniProt P33261); test: qHTS Assay for Inhibitors and Substrates of Cytochrome P450 2C19 (AID 899); conditions: recombinant CYP2C19, luciferin-H EGE luminescence; series mostly up to 57.1 µM; further: on the % scale 0 is the no-effect control and ±100 the full control effect; nearly all actives have a fitted effect of over 60% in size
Cytochrome P450 2C19 (Homo sapiens), sequence (P33261 whole entry, looked up): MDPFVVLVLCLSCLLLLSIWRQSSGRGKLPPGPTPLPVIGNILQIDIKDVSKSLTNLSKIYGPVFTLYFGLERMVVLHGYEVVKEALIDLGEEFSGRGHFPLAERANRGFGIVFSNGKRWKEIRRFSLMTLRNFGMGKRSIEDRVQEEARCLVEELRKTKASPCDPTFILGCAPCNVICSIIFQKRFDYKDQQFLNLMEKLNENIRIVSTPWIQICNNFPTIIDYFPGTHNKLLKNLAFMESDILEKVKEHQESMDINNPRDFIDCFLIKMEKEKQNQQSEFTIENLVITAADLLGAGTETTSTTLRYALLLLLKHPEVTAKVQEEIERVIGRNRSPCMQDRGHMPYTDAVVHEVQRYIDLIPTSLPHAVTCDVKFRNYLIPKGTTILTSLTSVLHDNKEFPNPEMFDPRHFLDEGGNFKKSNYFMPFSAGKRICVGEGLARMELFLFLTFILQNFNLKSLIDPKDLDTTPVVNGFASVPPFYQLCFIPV
Summary of the method: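 5nM enzyme + 10uM Luciferin-H EGE (=KM), 50mM KPO4; cpd pin-transferred, 10 min 37C; NADPH regen, 60 min 37C; stopped w/ luciferin detection reagent, 20 min; luminescence. Normalized to 57uM ketoconazole (AC100).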

[8] = Confirmation and Secondary Assay for Modulators of Hemoglobin Beta Chain Splicing at IVS2 654 locus (AID 910); conditions: HeLa EGFP-654 splicing reporter, GFP fluorescence, 48 h; series mostly up to 46.1 µM;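 further: HeLa cells stably carrying EGFP split by mutant beta-globin IVS2-654 intron; per-well total GFP intensity by laser scanning cytometry after 2-day treatment; % of control where 0% means no effect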
Summary of the method: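 Readout: per-well total peak green fluorescence (488 nm ex, 500–520 nm em) from objects 5–250 µm, reflecting correct splicing of an EGFP-654 reporter. Compounds were applied for 2 days at 37 °C to overnight-plated HeLa EGFP-654 cells; controls were DMSO and 500 nM IVS2-654 PNA.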

[9] = qHTS Assay for Identification of Small Molecule Agonists for Thrombopoietin (TPO) Signaling Pathway (AID 917); conditions: TPO signaling pathway reporter cells, agonist qHTS, stimulated with TPO at its EC50; series mostly up to 38.5 µM; further: on the % scale 0 is the no-effect control and ±100 the full control effect
Summary of the method: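 Activators of TPO signaling were sought in murine Ba/F3 cells transfected with the human receptor, using a luciferase gene driven by the Glycoprotein IIb promoter; 24-hr compound exposure at 37 C alongside 26 pM TPO, in IL-3-free medium.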

[10] = Confirmation and Secondary Assay for Modulators of Hemoglobin Beta Chain Splicing at IVS2 705 locus (AID 930); conditions: HeLa EGFP-705 splicing reporter, GFP fluorescence, 48 h; series mostly up to 46.1 µM;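 further: HeLa cells stably expressing the EGFP-705 splicing reporter; % of control where 0% means no effect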
Summary of the method: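 HeLa cells stably carrying EGFP interrupted by mutant beta-globin IVS2-705 intron (CMV-driven) were seeded at 500 cells/well, treated next day with compound for 2 days at 37C; corrected splicing restores EGFP, read as total peak GFP intensity per well.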

[11] = target: Muscarinic acetylcholine receptor M1 (Rattus norvegicus) (UniProt P08482); test: qHTS Assay for Antagonists of Acetylcholine Muscarinic M1 Receptor: Kinetic Measurement of Intracellular Calcium Response (AID 943); conditions: M1-expressing cells, kinetic intracellular calcium fluorescence; series mostly up to 35.3 µM;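 further: Fluo-4 calcium signal as peak divided by basal fluorescence over 4 min; nearly all actives have a fitted effect of over 75% in size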
Muscarinic acetylcholine receptor M1 (Rattus norvegicus), sequence (P08482 whole entry, looked up): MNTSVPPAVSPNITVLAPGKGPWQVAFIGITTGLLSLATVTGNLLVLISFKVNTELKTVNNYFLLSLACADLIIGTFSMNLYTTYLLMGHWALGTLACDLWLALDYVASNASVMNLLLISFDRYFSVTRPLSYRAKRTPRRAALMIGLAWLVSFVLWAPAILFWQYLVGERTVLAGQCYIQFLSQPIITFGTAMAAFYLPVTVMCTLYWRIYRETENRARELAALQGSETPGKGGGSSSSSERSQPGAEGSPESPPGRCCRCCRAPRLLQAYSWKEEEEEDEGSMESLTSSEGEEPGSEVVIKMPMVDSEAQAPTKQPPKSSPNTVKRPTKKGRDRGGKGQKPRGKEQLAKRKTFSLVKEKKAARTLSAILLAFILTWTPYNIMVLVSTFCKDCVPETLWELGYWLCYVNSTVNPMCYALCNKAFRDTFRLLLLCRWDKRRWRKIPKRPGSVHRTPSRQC
Summary of the method: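 Intracellular calcium flux, recorded with Fluo-4 in a kinetic plate reader, served as signal; the response to carbachol at EC80 (100 nM final) was taken as maximal over minimal fluorescence after a 10 min compound pre-incubation in rat M1-CHO cells.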

[12] = target: Muscarinic acetylcholine receptor M1 (Rattus norvegicus) (UniProt P08482); test: qHTS Assay for Antagonists of Acetylcholine Muscarinic M1 Receptor: Measurement of IP-One Response (AID 944); conditions: CHO-M1 cells, IP-One HTRF, antagonist mode; series mostly up to 46.1 µM; further: nearly all actives have a fitted effect of over 75% in size
Summary of the method: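 Steps: plate transfected CHO-M1 cells overnight; add test compound, 10 min; add carbachol (200 nM, EC80) in stimulation buffer with LiCl; incubate 30 min; add labelled IP1 tracer and anti-IP1 antibody in lysis buffer; read HTRF after 10 min.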

[13] = target: Pyruvate kinase (Leishmania mexicana) (UniProt Q27686); test: qHTS Validation Assay for Inhibitors of Leishmania Mexicana Pyruvate Kinase (AID 945);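 further: 0% = DMSO only neutral control wells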; conditions: purified L. mexicana pyruvate kinase, enzyme activity, E451W mutant enzyme; series mostly up to 57.5 µM
Pyruvate kinase (Leishmania mexicana), sequence (Q27686 2-499 E452W): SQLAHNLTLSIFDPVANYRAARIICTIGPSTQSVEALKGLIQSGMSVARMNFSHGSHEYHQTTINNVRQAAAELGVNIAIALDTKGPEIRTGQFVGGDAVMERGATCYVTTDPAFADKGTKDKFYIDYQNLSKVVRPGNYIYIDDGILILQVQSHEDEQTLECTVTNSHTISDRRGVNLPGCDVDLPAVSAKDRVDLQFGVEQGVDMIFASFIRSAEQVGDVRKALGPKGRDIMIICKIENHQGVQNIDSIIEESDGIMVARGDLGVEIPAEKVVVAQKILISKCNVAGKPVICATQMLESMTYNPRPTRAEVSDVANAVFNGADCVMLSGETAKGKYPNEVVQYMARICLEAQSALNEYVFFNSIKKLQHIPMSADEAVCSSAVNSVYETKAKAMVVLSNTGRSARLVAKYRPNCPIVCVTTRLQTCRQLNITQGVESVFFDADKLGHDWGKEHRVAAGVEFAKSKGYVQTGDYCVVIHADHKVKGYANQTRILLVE
Summary of the method: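 LmPYK E451W 0.2 nM; 0.5 mM PEP, 0.1 mM ADP, 7 mM MgCl2, 50 mM KCl, imidazole pH 7.2, 0.01% Tween 20, 0.05% BSA; 1 h RT; PKLight luminescence; DMSO-normalized.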

[14] = Cellular Toxicity (caspase-3) H-4-II-E (AID 663); conditions: H-4-II-E rat hepatoma, scaled: DMSO 0%, 100 µM tamoxifen 100%; series mostly up to 92.2 µM;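 further: cells exposed to compound for 16 hr before readout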
Summary of the method: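 Apoptosis induction is scored as increased luminescence from caspase 3/7 substrate cleavage in rat hepatoma H-4-II-E cells exposed to compound for 16 hr. Activity is scaled between DMSO and 100 uM tamoxifen.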

[15] = Cellular Toxicity (caspase-3) Hek293 (AID 664); conditions: HEK293 caspase-3 activation, DMSO = 0%, 100 µM tamoxifen = 100%; series mostly up to 92.2 µM;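 further: cells exposed to compound for 16 h at 37 °C before readout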
Summary of the method: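 Activation of caspase-3/7 is measured as increased luminescence from cleaved peptide-aminoluciferin substrate in HEK293 cells treated 16 hours at 37 °C. AC50 values come from Hill-equation fits of concentration-response data.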

[16] = Cellular Toxicity (caspase-3) N2a (AID 665); conditions: N2a cells, luminescence, normalized: DMSO 0%, 10 µM staurosporine 100%; series mostly up to 92.2 µM;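 further: compound exposure lasted 16 h at 37 °C before readout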
Summary of the method: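 Plated mouse neuroblastoma N2a cells received titrated compounds for 16 h in complete medium. Caspase activity was then detected with a peptide-aminoluciferin luminescent reagent.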

[17] = Cellular Toxicity (caspase-3) NIH 3T3 (AID 666); conditions: NIH 3T3 caspase-3 activation, apoptosis/toxicity, 0% DMSO, 100% is 100 µM tamoxifen; series mostly up to 92.2 µM;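 further: 0% = DMSO basal and 100% = 100 µM tamoxifen stimulation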
Summary of the method: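 Concentration-response qHTS in NIH 3T3 mouse fibroblasts scores caspase-3/7 activation as rising luminescence after 16 hr compound exposure. Signals are scaled between DMSO-only and 100 uM tamoxifen.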

[18] = Cellular Toxicity (caspase-3) Renal Proximal Tubule (AID 667); conditions: renal proximal tubule cells, primary cells freshly taken from rat, solvent-only wells 0%, staurosporine 100%; series mostly up to 91.7 µM;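 further: cells exposed to compound for 16 hours at 37 °C before detection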
Summary of the method: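 Luminescent caspase 3/7 signal from peptide-aminoluciferin cleavage measures apoptosis in freshly isolated rat kidney proximal tubule cells after 16 h compound exposure. Concentration-response data are normalized to DMSO and 10 uM staurosporine, and AC50 values come from Hill equation fits.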

[19] = Cell Viability - LYMP2-001 (AID 921); conditions: LYMP2-001 lymphoblastoid cell viability; series mostly up to 92.2 µM;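 further: cells exposed to compound for 24 h at 37 °C; 0% = DMSO only and full inhibition = tetraoctylammonium bromide control wells; nearly all actives have a fitted effect of over 70% in size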
Summary of the method: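 CellTiter-Glo luminescence (intracellular ATP) after 24 hr compound exposure at 37 C, 2500 lymphoblastoid cells/well in complete medium. AC50 fitted with standard Hill equation; tetraoctylammonium bromide positive control.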

[20] = MultiTox-Fluor Cytotoxicity Assay - LYMP1-001 - Dead Cells (AID 946); conditions: LYMP1-001 lymphoblastoid cells, dead-cell protease fluorescence; series mostly up to 92.2 µM;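 further: 0% = DMSO and 100% = tetraoctylammonium bromide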
Summary of the method: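 Seed 2500 LYMP1-001 cells/well, incubate 5 hr at 37 C; add compound, 16 hr at 37 C; add MultiTox-Fluor reagent, 60 min RT; read dead-cell fluorescence Ex/Em=485/520. Normalize to DMSO and 15 uM tetraoctylammonium bromide.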

CC(=O)C1=C(O)C=C2Oc3c(C(C)=O)c(O)c(C)c(O)c3[C@]2(C)C1=O
inactive: outcome [2] | outcome [3]
active: Potency [1] 6.3 nM

NCCCC(=O)O
inactive: outcome [4] | Potency [1] | outcome [5] | outcome [3] | outcome [6] | outcome [7] | outcome [8] | outcome [9] | outcome [10] | outcome [11] | outcome [12] | outcome [13]

Cc1ccc(OC[C@H](O)[C@H](C)NC(C)C)c2c1CCC2
inactive: outcome [4] | outcome [2] | outcome [9] | outcome [11] | outcome [12] | outcome [13]

COC(C)=O
inactive: outcome [14] | outcome [15] | outcome [16] | outcome [17] | outcome [18] | outcome [5] | outcome [19] | outcome [20]

CN(C)CCCn1cc(C2=C(c3c[nH]c4ccccc34)C(=O)NC2=O)c2ccccc21
inactive: outcome [2]

C=Cc1ccccc1
inactive: outcome [14] | outcome [15] | outcome [16] | outcome [17] | outcome [18] | outcome [5] | outcome [19] | outcome [20]

CN(C)Cc1ccccc1
inactive: outcome [14] | outcome [15] | outcome [16] | outcome [17] | outcome [18] | outcome [5] | outcome [19] | outcome [20]

C1CNCCN1
inactive: outcome [5] | outcome [8] | outcome [10]

CN[C@H]1CC[C@@H](c2ccc(Cl)c(Cl)c2)c2ccccc21
inactive: outcome [2] | outcome [13]

CCCCCCCCCCCCCCCC(=O)OC/C=C(C)/C=C/C=C(C)/C=C/C1=C(C)CCCC1(C)C
inactive: outcome [5] | outcome [8] | outcome [10]

O=C(O)c1cc2ccccc2c(Cc2c(O)c(C(=O)O)cc3ccccc23)c1O
inactive: activity change, negative = inhibition [1] -15.3% [at 11.4 µM] | activity change, negative = inhibition [3] 6.29% [at 11.4 µM] | activity, negative = inhibition [7] 1.36% [at 11.4 µM]

CCCCCCCCCC(=O)O
inactive: outcome [14] | outcome [15] | outcome [16] | outcome [17] | outcome [18] | outcome [5] | outcome [19] | outcome [20]

COC1=CC(=O)C[C@@H](C)[C@@]12Oc1c(Cl)c(OC)cc(OC)c1C2=O
inactive: Potency [1] | outcome [3] | outcome [7]

O=C(O)CC(O)(CC(=O)O)C(=O)O
inactive: outcome [14] | outcome [15] | outcome [16] | outcome [17] | outcome [18] | outcome [5] | outcome [8] | outcome [19] | outcome [10] | outcome [20]

COc1ccc2[nH]c(=O)c3c(c2c1)OC(C)(C)C=C3
inactive: outcome [5] | outcome [3]
